DT40 TDP1 CPT: DT40-hTDP1 cell growth loss with CPT; hit rate 12% among 420,000; AID 686979; chicken DT40 Tdp1-/-;hTDP1 cells + 20 nM CPT, ATP luminescence, 48 h; Potency, µM (doses to about 46.2 µM), without a hit: top-dose activity change, negative = growth inhibition, most hits filed as inhibitors; further: on the % scale 0 is the no-effect control and ±100 the full control effect; nearly all actives have a fitted effect of over 55% in size
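Cell growth measured by CellTiter-Glo luminescence after a minimum 48 h, 37 C compound exposure with 20 nM CPT in Tdp1-knockout DT40 cells stably expressing hTDP1, seeded 400/well; qHTS titration format.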
HT1080 IDH1KD tx: toxicity to HT-1080 IDH1 knockdown cells (counter line). hit rate 2% among 360,000. Potency, µM (highest dose often 46.1 µM), inactives show at the top dose activity, negative = toxicity, actives largely listed as cytotoxic. HT-1080 IDH1 knockdown viability, ATP luminescence, 48 h;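 further: 0% = DMSO wells and -100% = cell-free medium wells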
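Assay cells: HT-1080 with IDH1 knockdown, 750 per well, RPMI/5% FBS. Exposure: 48 h at 37 °C following 2 h pre-incubation. Read: CellTiter-Glo luminescence; fitted concentration-response, curve class assigned.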
TGFb inhibitor: TGF-b pathway inhibition; AID 588855; HepG2 CAGA-GFP TGF-b/SMAD3 reporter, GFP fluorescence, 18 h; TGF-beta stimulated, 500 pg/mL final; Potency, µM (highest dose often 46.1 µM), without a hit: at the top dose activity, negative = inhibition, actives largely listed as inhibitors; hit rate 1.2% among 410,000; further: on the % scale 0 is the no-effect control and ±100 the full control effect; nearly all actives have a fitted effect of over 65% in size
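HEPG2 CAGA-GFP reporter cells (1000/well, DMEM with 1% FBS) received compounds, then recombinant TGF-beta at 500 pg/mL final for 18 hours at 37 degrees C. Per-cell GFP summed per well was normalised to unstimulated and stimulated DMSO controls before curve fitting.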
HepG2 viability: HepG2 cytotoxicity, counter-screen for TGF-b inhibitors; HepG2 CAGA-GFP viability, ATP luminescence, 18 h; Potency, µM (highest dose often 46.1 µM), for the others: at the highest dose activity change, negative = cytotoxicity, usual class: cytotoxic; hit rate 0.76% among 410,000
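HepG2 CAGA-GFP cells (1000/well, DMEM with 1% FBS) received compound, then TGF-beta at 500 pg/mL final, and were incubated 18 hours at 37 degrees C. Viability was read by CellTiter-Glo luminescence. Media-only wells were set as complete cell-killing and DMSO as no toxicity.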
DT40 TDP1 no CPT: qHTS for Inhibitors of human tyrosyl-DNA phosphodiesterase 1 (TDP1): qHTS in cells in absence of CPT; DT40 Tdp1-/- hTDP1 cells, no CPT, ATP luminescence, 48 h; Potency, µM (series often up to 46.2 µM), inactives show at the top dose activity change, negative = growth inhibition, usual class: inhibitors; hit rate 15% among 420,000; AID 686978, 2013; further: on the % scale 0 is the no-effect control and ±100 the full control effect; nearly all actives have a fitted effect of over 55% in size
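Seeded 400 DT40-hTDP1 cells/well (vehicle DMSO, no 20 nM CPT); pinned compounds; ≥48 hr at 37 °C; CellTiter-Glo luminescence as viability measure.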
HT1080NT lethal: kills 2HG-producing HT-1080-NT fibrosarcoma cells | Potency, µM (titrated, usually from 46.1 µM), without a hit: at the top dose activity, negative = less viability, hits mostly cytotoxic | HT-1080-NT fibrosarcoma viability, CellTiter-Glo ATP luminescence, 48 h | hit rate 1.6% among 360,000 | AID 686970;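 further: NT is the 2HG producing partner of a matched IDH1 knockdown line; 0% = DMSO-treated cells and -100% = media-only wells without cells; nearly all actives have a fitted effect of over 55% in size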
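Luminescent CellTiter-Glo readout after 48 hours of compound exposure at 37 degrees C defined viability of HT-1080-NT cells. Activity was normalized to DMSO wells and cell-free media wells; concentration-response curves were fitted and assigned curve classes.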
Numbers without * were called inactive; ? = inconclusive; nt = not tested or not shown; [ ] = dose if it differs, or a comment. Most compounds without a hit are left out; they make up all but 17% or so of the library. The call rests on the fitted dose curve; in most records, active means well fitted curve in the direction sought with a large enough effect; inconclusive means small, poorly fitted or top-dose-only effect, or another doubt; inactive means no such curve, though single readings can be large; an effect the other way counts as inactive or inconclusive. Potency means the concentration at half of the fitted maximal effect.

SMILES	DT40 TDP1 CPT	HT1080 IDH1KD tx	TGFb inhibitor	HepG2 viability	DT40 TDP1 no CPT	HT1080NT lethal
O=P(c1ccccc1)(c1ccccc1)c1nc(-c2ccccc2)oc1NCc1ccccc1	?	5%	1%	7%	18µM*	-3%
O=C1c2ccccc2C(=O)c2c(/C=C/N3CCCCC3)ccnc21	6.5µM*	23µM*	?	3.5µM*	10µM*	-20%
COC(=O)N/N=C/c1ccc(-c2cc(Cl)cc(Cl)c2)o1	5%	20%	10%	-5%	-2%	13%
Cc1nn(CC(=O)N2CCN(c3ccccc3F)CC2)c(=O)c2cccn12	3%	nt	nt	-3%	-16%	nt
NNc1nc(-c2ccccc2)nc(-c2ccccc2)c1Br	?	-1%	3%	-1%	8.2µM*	9%
CCOc1cc(C(=O)N/N=C\c2cn(CC)nc2C)cc(OCC)c1OCC	16%	-15%	-12%	12%	-21%	-19%
Cc1ccc2nc(-c3c[nH]c4ccccc34)c(Nc3ccccc3C)n2c1	16µM*	nt	2%	-34%	3.3µM*	nt
N#Cc1ncccc1CCc1cccc(Cl)c1	6%	5%	-9%	13%	-9%	4%
CC1CCCCC1NCC(=O)Nc1ccccc1-c1ccccc1 (stereo not drawn)	?	-7%	0%	-22%	18µM*	-4%
COc1ccc(NC(=O)Cn2c(=O)n(-c3ccc(CC(=O)NCC4CCCO4)cc3)c(=O)c3ccccc32)c(OC)c1 (stereo not drawn)	5%	nt	-2%	-1%	1%	nt
O=C(NCC1CCOCC1)c1ccc(-c2ccc(F)c(F)c2)c2ccoc12	12µM*	?	-12%	-20%	10µM*	-16%
CCOc1ccccc1CNC(=O)C1Cc2cc(S(=O)(=O)N3CCCCC3)ccc2N1C(C)=O (stereo not drawn)	?	-23%	0%	0%	?	-17%
Cc1nn(-c2cccc(Cl)c2)c(Cl)c1/C=N/NC(=O)c1cccnc1	?	-3%	-22%	-62%	?	-3%
CC(=O)C1=C(c2ccc(Br)cc2)C(=O)c2ccccc2C1=O	1.3µM*	13µM*	?	-99%	1.5µM*	13µM*
Cc1cccc(-c2nnc(-c3cccc(NC(=O)Cc4cccs4)c3)o2)c1	18µM*	?	-27%	-10%	15µM*	?
Nn1c(SCC(=O)N2CCCC2=O)nnc1-c1cccs1	-1%	2%	25%	1%	0%	6%
C=CCNC(=O)C(C#N)c1nc2ccccc2nc1N1CCN(Cc2ccccc2)CC1 (stereo not drawn)	4%	13%	25%	-10%	-8%	8%
O=C(NCCSSCCNC(=O)c1ccccc1)c1ccccc1	18µM*	-27%	?	-4%	16µM*	-15%
CCOC(=O)c1c(NC(=O)OC)sc(C(=O)N(CC)CC)c1C	?	13%	6%	11%	?	13%
O=C(Nc1ccc(OC(F)(F)F)cc1)c1nc2ccccc2nc1N1CCCCC1	-25%	nt	0%	-13%	-15%	nt
CC1CCc2sc(C(=O)OCC(=O)NCc3ccccc3)cc2C1 (stereo not drawn)	21µM*	?	?	-33%	18µM*	?
O=C(CCN1C(=O)/C(=C/c2ccccc2Cl)SC1=S)NCCc1ccc(O)cc1	?	8%	-24%	7%	9.2µM*	11%
Cc1ccc(NC(=O)COC(=O)/C=C/c2ccccc2)cc1S(=O)(=O)N1CCOCC1	1%	14%	-22%	-18%	9%	-1%
Cc1ccccc1C(c1ncccc1C)N(C)C(=O)C1CCN(CCOc2ccc(Cl)cc2Cl)CC1 (stereo not drawn)	?	23µM*	?	-86%	?	?
CC(C)CN1CCC(=O)N(CCN=[N+]=[N-])CC1	?	7%	3%	-35%	1%	4%
SMILES	DT40 TDP1 CPT	HT1080 IDH1KD tx	TGFb inhibitor	HepG2 viability	DT40 TDP1 no CPT	HT1080NT lethal
CCOC(=O)N(C)S(=O)(=O)c1ccccc1[N+](=O)[O-]	-18%	18%	2%	-4%	?	-4%
Cc1cc2nc(-c3cccc(Br)c3)c(Cc3ccccc3)n2c(C)c1Br	16µM*	?	?	-38%	?	?
Fc1ccc(NC(=S)N/N=C/c2ccc(F)c(F)c2)cc1	4.1µM*	11%	?	15%	6.5µM*	0%
CC(C)n1c(-c2ccc(N(C)C)cc2)nc2ccccc21	29µM*	10%[9.24 µM]	?	-53%	11µM*	-21%
CCc1noc(C)c1C(=O)N1CCN(S(=O)(=O)c2ccc(C)cc2)CC1	-22%	-2%	3%	12%	-4%	-3%
CCn1c(CN2CCN(c3ccc(OC)cc3)CC2)nc2cc(S(=O)(=O)N(C)C)ccc21	21µM*	0%	15%	0%	?	-6%
Cc1cc(=O)[nH]c(/N=C(\N)Nc2ccc(SC(F)F)cc2)n1	?	9%	-1%	-9%	?	8%
COC(=O)c1scc(C)c1S(=O)(=O)Nc1ccc(C)cc1	-23%	?	-25%	-9%	?	?
O=[N+]([O-])c1cc(S(=O)(=O)O)cc([N+](=O)[O-])c1NN(c1ccccc1)c1ccccc1	-7%	23%	-5%	-26%	?	29%
C=C1CC2C(=O)N(Cc3ccccc3)C(C(=O)O)C1N2C(=O)OC(C)(C)C (stereo not drawn)	nt	nt	-2%	2%	nt	nt
CN(c1ccccc1)S(=O)(=O)c1ccc(Cl)c(C(=O)Nc2ccc(N3CCOCC3)cc2)c1	3.3µM*	?	-19%	-7%	1.6µM*	?
CC(C)C[C@H]1CN=C(Nc2ccccc2)N1CCC1CCCCC1	?	0%	?	-33%	16µM*	-2%
COc1cccc(CNc2nc(NCC3CC3)nc3ccsc23)c1	16µM*	nt	?	-39%	2.1µM*	nt
Cc1ccc2c(Sc3ccc(Cl)cc3)c(C(=O)N3CCC(C)CC3)[nH]c2c1	16µM*	nt	?	-80%	21µM*	nt
COc1ccc(CN(C(=O)c2ccc(C)cc2)C2CCS(=O)(=O)C2)cc1 (stereo not drawn)	-3%	7%	1%	-7%	12%	14%
O=C(N/N=C/c1ccc([N+](=O)[O-])o1)c1cn(-c2ccccc2)nc1-c1ccccc1	?	-4%	?	-5%	6.5µM*	-13%
